The results in this text go back to PubChem BioAssay (NCI).

The structures appear in SMILES notation. Values joined by “and” are separate entries in the source; they are usually repeats but may differ in a detail not shown here. Equal entries are not always repeated. Compounds without any hit were thinned out: in the full panel of roughly 83,000, 20% have a hit.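 Interpretation: 100, growth as untreated; towards 0, rising growth inhibition; 0, no net growth; 0 to -100, cell death. Compounds scoring below 10 were considered active.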 Where a structure was tested more than once in an assay, its records may differ in their call. Active and inactive are the calls of the source.

Among the test systems are NCI-H23 lung; NCI-H226 lung; NCI-H322M lung; HOP-62 NSCLC; NCI-H460 lung; HOP-92 NSCLC; NCI-H522 lung; A549/ATCC NSCLC; 786-0 renal; COLO 205 colon.
Holding throughout (experiment): NCI-60 one-dose screen, 48 h (100 = growth as untreated, 0 = no growth, -100 = all killed)
Common to all, as to details: 10 µM

Turning to `COc1ccc(C(=O)C(CN(C)C)CN(C)C)cc1`, the growth with NCI-H23 lung was 96.1% (inactive); in the experiment with NCI-H226 lung, 113% (inactive); in the experiment with NCI-H322M lung it was 98% (inactive); with HOP-62 NSCLC it was 97.9% (inactive); in the experiment on NCI-H460 lung it was 102% (inactive); with HOP-92 NSCLC it was 44% (inactive). The growth in the experiment on NCI-H522 lung was -54.1% (active); with A549/ATCC NSCLC, 118% (inactive); with 786-0 renal, 87.8% (inactive); in the experiment on COLO 205 colon, -75.3% (active).

Consider `CC1=CC(=C(c2ccc(N)cc2)c2ccc(N)cc2)C=CC1=N`, for which the growth in the experiment with NCI-H23 lung was 29.7% (inactive) and 44.7% (inactive); in the experiment with NCI-H226 lung, 17% (inactive) and 51.4% (inactive); in the experiment with NCI-H322M lung, 26.3% (inactive) and 38.5% (inactive); with HOP-62 NSCLC, 31.4% (inactive) and 20.6% (inactive); in the experiment with NCI-H460 lung, 6.34% (active); with HOP-92 NSCLC, 2.19% (active) and 63% (inactive). The growth with NCI-H522 lung was -8.93% (active) and 60.9% (inactive); with A549/ATCC NSCLC it was 14.1% (inactive) and 16.9% (inactive); with 786-0 renal it was 23.5% (inactive) and 42.8% (inactive); with COLO 205 colon, -8.22% (active) and -56.6% (active).

In the case of `CN(C)CCOC1(Cc2ccc(Cl)cc2Cl)CCC(C(C)(C)C)CC1` (centres undefined), the growth in the experiment on NCI-H23 lung was 33.4% (inactive) and 36.7% (inactive); with NCI-H226 lung, 53% (inactive) and 33.9% (inactive); in the experiment with NCI-H322M lung, 70% (inactive) and 76.3% (inactive); in the experiment on HOP-62 NSCLC, 39.8% (inactive) and 42.1% (inactive); in the experiment with NCI-H460 lung, -65.8% (active) and -61.2% (active); in the experiment with HOP-92 NSCLC, 47.9% (inactive) and 43% (inactive). The growth with NCI-H522 lung is 9.54% (active) and 48.6% (inactive); in the experiment on A549/ATCC NSCLC, 38.9% (inactive) and 21.1% (inactive); in the experiment with 786-0 renal it was 51.2% (inactive) and 24.3% (inactive); with COLO 205 colon it was -89.2% (active) and -87.9% (active).

Turning to `Cc1ccc(Sc2ccccc2N)cc1`, the growth in the experiment on NCI-H23 lung was 72.3% (inactive); in the experiment on NCI-H226 lung, 106% (inactive); with NCI-H322M lung, 105% (inactive); in the experiment with HOP-62 NSCLC, 100% (inactive); in the experiment on NCI-H460 lung it was 41.3% (inactive); with HOP-92 NSCLC it was 101% (inactive). In addition, the growth was 71.4% (inactive) in the experiment on NCI-H522 lung, 96% (inactive) in the experiment on A549/ATCC NSCLC, 108% (inactive) in the experiment on 786-0 renal and 96.8% (inactive) in the experiment with COLO 205 colon.

In the case of `C#CCN(Cc1ccc2nc(N)[nH]c(=O)c2c1)c1ccc(C(=O)NC(CCC(=O)O)C(=O)O)cc1` (centres undefined), the growth with NCI-H23 lung was 99.2% (inactive); in the experiment on NCI-H226 lung, 80.8% (inactive); with NCI-H322M lung it was 90.3% (inactive); in the experiment with HOP-62 NSCLC it was 82.3% (inactive); with NCI-H460 lung it was 80.1% (inactive); in the experiment on HOP-92 NSCLC it was 86.9% (inactive). Further, the growth in the experiment with NCI-H522 lung is 80.2% (inactive); in the experiment on A549/ATCC NSCLC, 95% (inactive); in the experiment with 786-0 renal, 12% (inactive); in the experiment with COLO 205 colon, 67.4% (inactive).

With `Cc1cc(N(CCOS(C)(=O)=O)CCOS(C)(=O)=O)ccc1C=Nc1ccc(-c2nc(Cc3ccccc3)sc2C)cc1`, the growth in the experiment with NCI-H23 lung was 31% (inactive); in the experiment with NCI-H226 lung, 61.6% (inactive); in the experiment with NCI-H322M lung, -18.9% (active); in the experiment with HOP-62 NSCLC, 36% (inactive); in the experiment with NCI-H460 lung, -38.3% (active); in the experiment on NCI-H522 lung it was -91.3% (active). Besides, the growth in the experiment on A549/ATCC NSCLC is 34.8% (inactive); with 786-0 renal, 13.8% (inactive); in the experiment with COLO 205 colon, -71.3% (active).

As for `O=[N+]([O-])c1cc[n+]([O-])cc1`, the growth was 100% (inactive) in the experiment with NCI-H23 lung; 105% (inactive) with NCI-H226 lung; 133% (inactive) in the experiment on NCI-H322M lung; 131% (inactive) with HOP-62 NSCLC; 103% (inactive) in the experiment with NCI-H460 lung; 116% (inactive) in the experiment with HOP-92 NSCLC. Moreover, the growth in the experiment with NCI-H522 lung was 83.1% (inactive); with A549/ATCC NSCLC, 101% (inactive); with 786-0 renal, 106% (inactive); with COLO 205 colon, 117% (inactive).

On to `C=C1C(=O)OC2CC1C(OC(C)=O)C/C(C)=C/CC/C(C)=C\CCC2(C)O` (centres undefined), for which the growth is 11.1% (inactive) with NCI-H23 lung; 15.9% (inactive) in the experiment on NCI-H226 lung; 67.3% (inactive) with NCI-H322M lung; 106% (inactive) in the experiment on HOP-62 NSCLC; 21.7% (inactive) with NCI-H460 lung; -28.6% (active) with HOP-92 NSCLC. The growth was -83.9% (active) with NCI-H522 lung, 64.1% (inactive) in the experiment on A549/ATCC NSCLC, 38.9% (inactive) with 786-0 renal and 0.7% (active) in the experiment on COLO 205 colon.
